Only some compounds are listed: those with a hit (about 6.5% of all), similar ones and a draw of the others.
FMDV antiviral: antivirals against foot and mouth disease virus; FMDV antiviral cell-based qHTS; Potency, µM (highest dose often 57.9 µM), for inactives: top-dose activity change, negative = inhibition, most hits filed as inhibitors; 1.2% of 410,000 active; calls by dose curve; tested in HEK293T cells; further: read-out not given here; potency means the concentration at half of the fitted maximal effect; nearly all actives have a fitted effect of over 45% in size
Marburg entry inh: Marburg virus entry inhibition. Marburg virus pseudotyped entry inhibition, cell reporter. Potency, µM (doses to about 37.8 µM), for the others: top-dose activity change, negative = inhibition, most hits filed as inhibitors. 1.8% of 300,000 active; calls by dose curve; tested in HEK293 cells; further: potency means the concentration at half of the fitted maximal effect
VACV Venus inh: vaccinia inhibition (Venus reporter). Vaccinia virus Venus reporter expression, fluorescence. Potency, µM (titrated, usually from 36.5 µM), for inactives: top-dose activity change, negative = inhibition, most hits filed as inhibitors. 0.46% of 330,000 active; calls by dose curve; tested in A549 cells; further: potency means the concentration at half of the fitted maximal effect; nearly all actives have a fitted effect of over 30% in size
VACV mCherry inh: vaccinia inhibition (mCherry reporter); Vaccinia virus mCherry reporter infection, fluorescence; Potency, µM (doses to about 36.5 µM), inactives show at the highest dose activity change, negative = inhibition, most hits filed as inhibitors; 0.63% of 310,000 active; calls by dose curve; tested in A549 cells; further: potency means the concentration at half of the fitted maximal effect; nearly all actives have a fitted effect of over 35% in size
Lassa entry inh: Lassa virus entry inhibition | 1.2% of 300,000 active | Lassa virus pseudotype entry inhibition, cell reporter | AID 540256 | Potency, µM (series often up to 37.9 µM), for the others: at the top dose activity change, negative = inhibition, usual class: inhibitors; calls by dose curve; tested in HEK293 cells; further: potency means the concentration at half of the fitted maximal effect; nearly all actives have a fitted effect of over 50% in size
HCMV antiviral: blocks human cytomegalovirus replication; HFF cells, HCMV-luciferase reporter, 72 h; hits give low values; activity change, negative = inhibition, % at 57.5 µM; 4.5% of 410,000 active; AID 1259415; in the data active means activity change below about -60%; inconclusive means no clear call, values can overlap the other calls; inactive means above about -39%
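Cell-based, HFFs, 1000 cells/well, 16 h 37C; cpds in DMSO + HCMV-luc, MOI 1 PFU/cell; 72 h 37C; OneGlo luminescence after 5 min RT; norm. to buffer vs Salinomycin 10uM.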
Active calls of the source: *; i = inactive; ? = inconclusive; · = no result shown; [ ] = another dose, or the depositor's remark. On the % scale 0 is the no-effect control and ±100 the full control effect.

SMILES	FMDV antiviral	Marburg entry inh	VACV Venus inh	VACV mCherry inh	Lassa entry inh	HCMV antiviral
CCC(=O)N1CCN(c2ccc(Cl)cc2NC(=O)c2ccc([N+](=O)[O-])o2)CC1	?	?	?	?	-23%[46.1 µM]	?
CCCOCc1ccc(O)c2ncccc12	-18%	?	?	?	?	-104*
OC(CN1CCCCC1)c1ccccc1 (stereo not given)	·	·	-3%	-11%	·	·
COC(=O)c1cc2c(n1S(=O)(=O)c1ccc(C)cc1)C(=O)C(=O)c1[nH]cc(C(=O)OCc3ccccc3)c1-2	11µM*	?	2.5µM*	2.2µM*	2.8µM*	·
CCn1cc(C(=O)NCCc2ccc(OC)c(OC)c2)c(=O)c2cc(S(=O)(=O)N3CCc4ccccc4C3)ccc21	-1%	-3%[46.1 µM]	?	-13%	-3%[46.1 µM]	-26
CCOC(=O)/C(=C\c1ccc(Cl)cc1)c1nc2sc(C)c(C)c2c(=O)[nH]1	10µM*	?	?	?	?	-75*
Cc1cc(C)n2nc(C(=O)NC(c3ccccc3)c3ccccc3)nc2n1	-21%	?	10%	-8%	?	-74*
O=c1oc(C2(O)CCCCC2)cc2ccc(-c3ccc4[nH]ccc4c3)cc12	11%	·	-25%	0.63µM*	·	-93*
Cc1ccc(C)c(N2CCN(c3c(CN4CCCC4)c(=O)oc4ccccc34)CC2)c1	-22%	?	-12%	-17%	23%[46.1 µM]	0
C/C(CC(=O)N1CCN(C=O)CC1)=N\NC(=O)c1cc2ccccc2cc1O	-11%	?	-3%	i	-17%	-64*
CC(=O)Nc1ccc(SCC(=O)c2cc(C)n(-c3ccccc3)c2C)cc1	14%	-21%	-9%	-17%	-7%	-60*
COc1cc2[nH]c(=O)n(CCCC(=O)NCc3ccccc3Cl)c(=O)c2cc1OC	1%	-5%[46.1 µM]	-2%	-20%	-28%[46.1 µM]	-1
COc1ccc(Br)c2c1-c1nc(NC(=O)c3ccc(F)cc3)sc1C2	-27%	2%[46.1 µM]	-6%	2%	15%[46.1 µM]	-5
COc1ccc(N2C3=C(C(=O)CC(C)(C)C3)C(c3ccccc3OC)C3=C2CC(C)(C)CC3=O)cc1	-4%	?	-20%	-19%	-2%[46.1 µM]	-65*
Clc1ccc(CN=C(Nc2ccccc2)NC2CCCCC2)cc1	-24%	?	-23%	-21%	?	-77*
COC(=O)c1ccc(-c2ccc(OC)c([C@H]3[C@H]4C=CC[C@@H](C)[C@@H]4C(=O)N3Cc3ccccc3)c2)cc1	-28%	·	?	?	·	9
CC(C)(CS(=O)(=O)[O-])NC(=O)CC[N+](C)(C)CCO	-16%	2.8µM*	-8%	-17%	3%	61
N/C(CCS(=O)(=O)c1ccc(Cl)cc1)=N\OC(=O)c1ccc(Cl)cc1	-30%	·	·	·	·	16
Cc1noc(-c2ccc(N(C)Cc3ccccc3)c([N+](=O)[O-])c2)n1	16%	-12%[46.1 µM]	2%	0%	?	75
CCOc1ccc2nc(NC(=O)CSc3nc4c(c(=O)n(C)c(=O)n4C)n3C(C)C)sc2c1	22µM*	?	-3%	-4%	-8%	-1
COc1cc2ccccc2cc1C(=O)NNC(=O)c1ccccc1O	·	·	·	·	·	-91*
Cc1[nH]c2ccc(C(=O)OC(C)C(=O)N(C)c3ccccc3)cc2c1C (stereo not given)	-34%	14%	?	?	5µM*	·
CC(C)CN(C(=O)COC(=O)c1ccc([N+](=O)[O-])s1)c1c(N)n(Cc2ccccc2)c(=O)[nH]c1=O	?	8%	-13%	i	-15%	3
CCCC(=O)N1CC(=O)Nc2ccc(Br)cc2C1c1ccc(F)cc1 (stereo not given)	-16%	11µM*	-7%	i	-5%[46.1 µM]	-29
COCC(=O)N1[C@H](CO)[C@@H]2c3ccccc3N(C(=O)c3ccccc3F)C[C@@H]21	·	·	·	·	·	-12
SMILES	FMDV antiviral	Marburg entry inh	VACV Venus inh	VACV mCherry inh	Lassa entry inh	HCMV antiviral
CC(C)N1CCc2c(sc(NC(=O)c3ccco3)c2C(N)=O)C1	0%	15%[46.1 µM]	-26%	?	28%[46.1 µM]	-76*
Cc1ccccc1CNC(=O)C1CCCN(c2nnc(C)c3c(C)n(-c4ccccc4)nc23)C1 (stereo not given)	19%	·	·	·	·	-101*
CC(=O)N1c2ccc(S(=O)(=O)NCC3CCC(C(=O)Nc4cc(C)cc(C)c4)CC3)cc2CC1C (stereo not given)	?	·	-26%	?	?	-22
O=C(c1ccccc1NS(=O)(=O)c1cccc([N+](=O)[O-])c1)N1CCCC1	5%	-16%	-17%	-7%	3%	-79*
COc1cc(=O)n2c(c1C(=O)N(C)Cc1cscn1)CCN(C(=O)c1ccc(C)cc1C)CC2	3%	·	-8%	0%	·	·
CC(C)C(c1nnnn1Cc1ccco1)N1CCN(c2nc3ccccc3s2)CC1 (stereo not given)	22µM*	-9%[46.1 µM]	-22%	-10%	?	?
CCCCCCCCNC(=S)NCCN1CCCCC1	?	15µM*	·	·	?	-66*
CCCCOC(=O)Nc1ccc(N2CCOCC2)cc1	56%	?	·	·	12%	52
Cc1c(C(=O)NCC2COCCO2)cnn1-c1ncc2c(n1)-c1ccccc1CC2 (stereo not given)	27%	·	?	?	·	·
NC(Cc1ccc(N(CCCl)CCCl)cc1)C(=O)O (stereo not given)	12%	5.8µM*	-11%	i	2.9µM*	·
CC12CC[C@H]3[C@@H](CCC4(O)C[C@H](O)CCC34/C=N/NC(=O)c3ccccc3Cl)C1(O)CCC2C1=CC(=O)OC1 (stereo not given in full)	-22%	·	·	·	·	-32
CCOc1ccc(CCNC(=O)CCc2c(C)nc3c(-c4ccccc4)c(C)nn3c2C)cc1OCC	-19%	14%[46.1 µM]	-18%	-8%	28%[46.1 µM]	37
CC(Nc1cc(N2CCN(C(=O)C(C)(C)C)CC2)ccc1[N+](=O)[O-])c1ccccc1 (stereo not given)	?	?	·	·	23µM*	-39
O=C(CSc1n[nH]c(-c2ccccn2)n1)Nc1ccc(F)cc1	12%	?	?	14µM*	10µM*	?
CCC(N)C(O)c1ccc(O)c(O)c1 (stereo not given)	-8%	·	-5%	-5%	·	·
CC(C)CN(CC(C)C)c1ccc(/C=C/c2nc3ccccc3s2)cc1	·	·	10%	-25%	·	·
Cc1ccc(C(=O)c2c3ccc([N+](=O)[O-])cc3[n+]([O-])n2CCCN)cc1	7%	·	14µM*	?	·	-2
C=CCN1C(=O)/C(=C/c2cc(C)n(-c3cccnc3)c2C)C(=O)NC1=S	35µM*	32%	13%	-9%	1%	-14
Cc1cc(=O)[nH]c(N/N=C/c2ccccc2C(F)(F)F)n1	8%	21%[46.1 µM]	-4%	-11%	1%	2
CC(C)/C=C1\CCc2c([nH]c3ccccc23)C1=O	25%	6%[46.1 µM]	-3%	-10%	0%[46.1 µM]	-70*
CN(C)c1ccc(C=O)cc1[N+](=O)[O-]	·	·	-14%	-14%	·	·
N#Cc1c(N)n(-c2ccc(N)cc2)c2nc3ccccc3nc12	8%	6%[46.1 µM]	-14%	0%	12%	40
COc1cc2c(cc1OC)-c1cc3ccc(OC)c(OC)c3c[n+]1CC2	-27%	·	-17%	-13%	·	-25
O=[N+]([O-])/C=C/c1cn(Cc2ccc(Cl)cc2)c2ccccc12	35µM*	?	?	i	?	-39
CSc1ccccc1C(=O)NCc1nc(-c2cccc(NC(=O)c3ccoc3C)c2)oc1C	32µM*	·	-29%	?	·	·
CC(C)(C)C(=O)NNc1nc(-c2ccccc2)c2cc(Br)ccc2n1	-25%	?	-15%	-13%	-18%	-35

Screens: PubChem, National Center for Advancing Translational Sciences (NCATS)
